# Experimental data as given in PMC7862700, “An all-to-all approach to the identification of sequence-specific readers for epigenetic DNA modifications on cytosine”.
# Experiments:
# Assay in all cases: DAPPL (digital affinity profiling via proximity ligation, sequencing); 10 mM Tris-HCl pH 7.5, 50 mM NaCl, 1 mM DTT, 4% glycerol, room temperature, 30 min; GST-TFs on glutathione beads, 16-mer random dsDNA library, 0.1% formaldehyde crosslink after washing; high values mean tight binding
# FEV = molecular target: T1, FEV (Homo sapiens, UniProt Q99581 1-238); settings: protein: recombinant; tags: N-terminal GST; dsDNA, one strand shown
# T1 sequence: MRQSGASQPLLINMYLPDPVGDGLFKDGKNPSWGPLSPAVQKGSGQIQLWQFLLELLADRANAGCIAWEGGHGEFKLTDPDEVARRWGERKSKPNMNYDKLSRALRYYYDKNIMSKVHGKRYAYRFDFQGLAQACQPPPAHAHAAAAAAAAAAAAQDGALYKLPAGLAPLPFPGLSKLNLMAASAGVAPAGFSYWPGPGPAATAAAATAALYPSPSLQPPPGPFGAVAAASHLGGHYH
# Method in brief: (§1)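 Yeast served to express human transcription factors as GST fusions, which were then captured on glutathione beads and labelled with DNA barcodes. Pooled with a tag-only sample, they were incubated with 200 nmole of a 16-mer random double-stranded DNA library for 30 min at room temperature in Tris/NaCl/DTT/glycerol buffer, washed, crosslinked with 0.1% formaldehyde, ligated by proximity, amplified by PCR and sequenced. Dividing each hexamer's read frequency for a factor by its frequency for the tag-only sample gives the binding signal.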
# ETV5 = ETV5 (Homo sapiens, UniProt P41161 1-510); settings: protein: recombinant; tags: N-terminal GST; dsDNA, one strand shown
# Sequence of ETV5 (P41161 whole entry): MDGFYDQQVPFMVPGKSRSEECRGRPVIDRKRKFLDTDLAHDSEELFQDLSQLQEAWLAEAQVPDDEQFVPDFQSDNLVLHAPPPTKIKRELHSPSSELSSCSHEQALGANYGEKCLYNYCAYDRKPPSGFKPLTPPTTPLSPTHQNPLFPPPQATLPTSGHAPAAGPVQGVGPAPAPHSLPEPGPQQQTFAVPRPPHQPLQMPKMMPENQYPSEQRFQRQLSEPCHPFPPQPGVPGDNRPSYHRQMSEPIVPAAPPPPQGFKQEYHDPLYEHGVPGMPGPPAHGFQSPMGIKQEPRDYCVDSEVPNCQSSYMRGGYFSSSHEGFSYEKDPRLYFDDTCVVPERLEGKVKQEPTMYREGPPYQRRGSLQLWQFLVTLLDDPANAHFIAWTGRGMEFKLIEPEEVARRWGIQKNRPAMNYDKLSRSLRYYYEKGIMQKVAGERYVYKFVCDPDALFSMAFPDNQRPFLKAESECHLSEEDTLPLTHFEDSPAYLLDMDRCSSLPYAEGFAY
# Method in brief: as §1
# HSF1 = HSF1 (Homo sapiens, UniProt Q00613 1-529); settings: protein: recombinant; tags: N-terminal GST; chain copies: 3; dsDNA, one strand shown
# Sequence of HSF1 (Q00613 whole entry): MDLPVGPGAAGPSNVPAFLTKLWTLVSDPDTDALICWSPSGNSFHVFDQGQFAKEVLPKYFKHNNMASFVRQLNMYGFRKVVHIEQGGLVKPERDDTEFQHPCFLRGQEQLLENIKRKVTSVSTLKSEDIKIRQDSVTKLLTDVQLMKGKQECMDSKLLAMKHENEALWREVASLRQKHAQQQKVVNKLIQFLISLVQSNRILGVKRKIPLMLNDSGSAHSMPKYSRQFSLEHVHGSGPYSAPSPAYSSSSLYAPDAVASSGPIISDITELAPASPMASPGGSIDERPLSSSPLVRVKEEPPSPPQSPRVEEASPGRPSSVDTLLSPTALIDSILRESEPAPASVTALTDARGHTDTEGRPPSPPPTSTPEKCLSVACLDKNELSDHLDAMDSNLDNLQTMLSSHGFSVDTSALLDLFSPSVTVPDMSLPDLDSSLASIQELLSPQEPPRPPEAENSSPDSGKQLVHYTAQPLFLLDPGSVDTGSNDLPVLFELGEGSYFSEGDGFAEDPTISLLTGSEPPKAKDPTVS
# Method in brief: as §1
# SPIC = molecular target: T2, SPIC (Homo sapiens, UniProt Q8N5J4 1-248); settings: protein: recombinant; tags: N-terminal GST; dsDNA, one strand shown
# T2 sequence: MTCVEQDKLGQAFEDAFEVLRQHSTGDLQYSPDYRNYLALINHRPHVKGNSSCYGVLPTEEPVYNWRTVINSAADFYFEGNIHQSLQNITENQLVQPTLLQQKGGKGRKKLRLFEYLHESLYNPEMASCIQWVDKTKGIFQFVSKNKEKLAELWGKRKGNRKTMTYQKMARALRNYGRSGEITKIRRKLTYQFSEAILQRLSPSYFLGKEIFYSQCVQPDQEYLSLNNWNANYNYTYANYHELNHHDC
# Method in brief: as §1
# ELF4 = ELF4 (Homo sapiens, UniProt Q99607 1-663); settings: protein: recombinant; tags: N-terminal GST; dsDNA, one strand shown
# Sequence of ELF4 (Q99607 whole entry): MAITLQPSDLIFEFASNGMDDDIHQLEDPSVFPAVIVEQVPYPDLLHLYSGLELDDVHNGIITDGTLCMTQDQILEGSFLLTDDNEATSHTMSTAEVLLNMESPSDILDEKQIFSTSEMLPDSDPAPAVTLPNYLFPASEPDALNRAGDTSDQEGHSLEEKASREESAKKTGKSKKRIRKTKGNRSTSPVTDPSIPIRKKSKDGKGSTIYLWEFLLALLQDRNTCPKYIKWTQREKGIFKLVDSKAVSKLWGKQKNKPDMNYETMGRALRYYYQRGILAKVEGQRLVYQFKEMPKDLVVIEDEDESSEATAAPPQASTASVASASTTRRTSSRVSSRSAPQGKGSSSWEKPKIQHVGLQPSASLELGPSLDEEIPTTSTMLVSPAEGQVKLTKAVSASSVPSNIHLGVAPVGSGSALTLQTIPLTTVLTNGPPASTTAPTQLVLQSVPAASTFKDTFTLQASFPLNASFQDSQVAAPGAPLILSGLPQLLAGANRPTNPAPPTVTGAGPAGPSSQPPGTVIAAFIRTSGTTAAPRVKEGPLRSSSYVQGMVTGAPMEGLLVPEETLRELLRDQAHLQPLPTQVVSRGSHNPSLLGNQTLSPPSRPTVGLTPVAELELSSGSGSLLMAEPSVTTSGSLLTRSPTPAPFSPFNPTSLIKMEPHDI
# Method in brief: as §1
# ELK4 = molecular target: T3, ELK4 (Homo sapiens, UniProt P28324-2 1-405); settings: protein: recombinant; tags: N-terminal GST; dsDNA, one strand shown
# T3 sequence: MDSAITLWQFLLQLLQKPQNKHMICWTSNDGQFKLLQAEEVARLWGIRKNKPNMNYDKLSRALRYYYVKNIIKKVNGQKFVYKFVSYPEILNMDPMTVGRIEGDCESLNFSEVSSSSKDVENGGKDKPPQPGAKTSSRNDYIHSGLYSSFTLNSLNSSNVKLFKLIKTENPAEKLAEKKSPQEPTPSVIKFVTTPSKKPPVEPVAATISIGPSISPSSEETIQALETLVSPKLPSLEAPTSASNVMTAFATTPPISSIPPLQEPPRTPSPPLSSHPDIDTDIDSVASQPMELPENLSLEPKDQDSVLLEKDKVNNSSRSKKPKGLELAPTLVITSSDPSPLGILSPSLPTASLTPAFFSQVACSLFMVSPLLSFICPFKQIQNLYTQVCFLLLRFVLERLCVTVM
# Method in brief: as §1
# ETV2 = molecular target: T4, ETV2 (Homo sapiens, UniProt O00321 1-342); settings: protein: recombinant; tags: N-terminal GST; dsDNA, one strand shown
# T4 sequence: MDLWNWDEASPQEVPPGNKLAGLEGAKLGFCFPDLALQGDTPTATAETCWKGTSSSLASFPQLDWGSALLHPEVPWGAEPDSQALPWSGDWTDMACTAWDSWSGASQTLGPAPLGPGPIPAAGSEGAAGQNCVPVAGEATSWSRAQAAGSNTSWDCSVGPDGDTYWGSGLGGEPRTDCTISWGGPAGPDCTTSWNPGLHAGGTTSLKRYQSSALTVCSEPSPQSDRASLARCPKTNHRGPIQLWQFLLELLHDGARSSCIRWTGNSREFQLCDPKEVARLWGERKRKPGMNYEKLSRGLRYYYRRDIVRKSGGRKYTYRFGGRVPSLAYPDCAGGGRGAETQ
# Method in brief: as §1
# ELF3 = molecular target: T5, ELF3 (Homo sapiens, UniProt P78545 1-371); settings: protein: recombinant; tags: N-terminal GST; dsDNA, one strand shown
# T5 sequence: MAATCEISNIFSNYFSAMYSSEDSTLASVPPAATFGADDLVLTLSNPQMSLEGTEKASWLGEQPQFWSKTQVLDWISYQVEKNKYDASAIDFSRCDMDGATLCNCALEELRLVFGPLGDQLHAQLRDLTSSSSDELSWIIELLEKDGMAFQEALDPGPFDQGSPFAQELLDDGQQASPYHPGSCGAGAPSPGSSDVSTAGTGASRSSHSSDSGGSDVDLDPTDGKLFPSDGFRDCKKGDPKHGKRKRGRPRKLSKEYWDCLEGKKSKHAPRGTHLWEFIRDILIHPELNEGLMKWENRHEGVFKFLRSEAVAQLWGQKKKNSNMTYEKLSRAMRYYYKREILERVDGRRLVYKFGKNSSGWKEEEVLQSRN
# Method in brief: as §1
# CRX = CRX (Homo sapiens, UniProt O43186 1-299); settings: protein: recombinant; tags: N-terminal GST; dsDNA, one strand shown
# Sequence of CRX (O43186 whole entry): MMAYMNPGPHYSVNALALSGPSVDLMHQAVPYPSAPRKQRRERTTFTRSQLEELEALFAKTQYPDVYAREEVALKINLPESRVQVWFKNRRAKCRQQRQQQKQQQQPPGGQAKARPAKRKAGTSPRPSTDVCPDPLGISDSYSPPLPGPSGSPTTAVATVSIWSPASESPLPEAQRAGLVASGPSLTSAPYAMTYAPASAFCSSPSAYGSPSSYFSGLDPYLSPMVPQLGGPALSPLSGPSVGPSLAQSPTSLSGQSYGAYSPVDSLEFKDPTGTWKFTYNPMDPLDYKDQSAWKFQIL
# Method in brief: as §1
# ETV1 = ETV1 (Homo sapiens, UniProt P50549 1-477); settings: protein: recombinant; tags: N-terminal GST; dsDNA, one strand shown
# Sequence of ETV1 (P50549 whole entry): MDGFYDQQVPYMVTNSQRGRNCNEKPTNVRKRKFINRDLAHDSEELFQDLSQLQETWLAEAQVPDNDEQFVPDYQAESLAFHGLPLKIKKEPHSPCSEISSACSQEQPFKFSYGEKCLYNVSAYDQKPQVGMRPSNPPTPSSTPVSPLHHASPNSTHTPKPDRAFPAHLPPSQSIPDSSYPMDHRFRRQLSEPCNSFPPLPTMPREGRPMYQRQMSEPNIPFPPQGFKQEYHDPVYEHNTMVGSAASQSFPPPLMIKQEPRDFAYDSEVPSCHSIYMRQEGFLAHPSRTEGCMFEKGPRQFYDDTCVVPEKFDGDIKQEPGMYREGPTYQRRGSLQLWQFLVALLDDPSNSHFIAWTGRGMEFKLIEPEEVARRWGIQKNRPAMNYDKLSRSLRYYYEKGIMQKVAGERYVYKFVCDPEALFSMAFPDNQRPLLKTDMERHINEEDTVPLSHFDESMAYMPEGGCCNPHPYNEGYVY
# Method in brief: as §1
# ERF = molecular target: T6, ERF (Homo sapiens, UniProt P50548 1-548); settings: protein: recombinant; tags: N-terminal GST; dsDNA, one strand shown
# T6 sequence: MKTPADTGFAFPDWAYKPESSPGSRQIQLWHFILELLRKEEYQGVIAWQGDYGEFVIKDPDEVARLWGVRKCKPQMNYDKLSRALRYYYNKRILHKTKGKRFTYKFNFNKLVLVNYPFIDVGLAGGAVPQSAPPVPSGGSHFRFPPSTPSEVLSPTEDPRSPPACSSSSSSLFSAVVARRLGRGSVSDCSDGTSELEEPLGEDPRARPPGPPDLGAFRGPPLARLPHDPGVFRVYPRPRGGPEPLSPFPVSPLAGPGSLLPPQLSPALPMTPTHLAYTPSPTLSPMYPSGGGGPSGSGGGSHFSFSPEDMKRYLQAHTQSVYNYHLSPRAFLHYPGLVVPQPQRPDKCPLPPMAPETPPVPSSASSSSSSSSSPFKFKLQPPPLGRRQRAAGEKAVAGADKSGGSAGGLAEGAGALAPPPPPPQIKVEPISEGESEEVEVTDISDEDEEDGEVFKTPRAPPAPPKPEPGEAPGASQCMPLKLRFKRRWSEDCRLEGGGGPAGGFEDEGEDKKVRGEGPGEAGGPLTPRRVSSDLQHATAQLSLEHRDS
# Method in brief: as §1
# ETV3L = molecular target: T7, ETV3L (Homo sapiens, UniProt Q6ZN32 1-361); settings: protein: recombinant; tags: N-terminal GST; dsDNA, one strand shown
# T7 sequence: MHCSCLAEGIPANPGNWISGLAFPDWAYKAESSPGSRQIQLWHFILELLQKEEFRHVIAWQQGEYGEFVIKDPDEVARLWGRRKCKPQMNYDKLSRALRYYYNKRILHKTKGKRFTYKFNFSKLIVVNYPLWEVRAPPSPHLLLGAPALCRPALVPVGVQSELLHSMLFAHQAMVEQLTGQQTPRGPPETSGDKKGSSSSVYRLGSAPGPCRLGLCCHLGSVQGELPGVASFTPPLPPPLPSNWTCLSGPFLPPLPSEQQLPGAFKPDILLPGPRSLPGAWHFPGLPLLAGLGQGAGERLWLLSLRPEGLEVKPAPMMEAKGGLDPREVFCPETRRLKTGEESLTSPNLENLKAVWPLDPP
# Method in brief: as §1
# ETS2 = molecular target: T8, ETS2 (Homo sapiens, UniProt P15036 1-469); settings: protein: recombinant; tags: N-terminal GST; dsDNA, one strand shown
# T8 sequence: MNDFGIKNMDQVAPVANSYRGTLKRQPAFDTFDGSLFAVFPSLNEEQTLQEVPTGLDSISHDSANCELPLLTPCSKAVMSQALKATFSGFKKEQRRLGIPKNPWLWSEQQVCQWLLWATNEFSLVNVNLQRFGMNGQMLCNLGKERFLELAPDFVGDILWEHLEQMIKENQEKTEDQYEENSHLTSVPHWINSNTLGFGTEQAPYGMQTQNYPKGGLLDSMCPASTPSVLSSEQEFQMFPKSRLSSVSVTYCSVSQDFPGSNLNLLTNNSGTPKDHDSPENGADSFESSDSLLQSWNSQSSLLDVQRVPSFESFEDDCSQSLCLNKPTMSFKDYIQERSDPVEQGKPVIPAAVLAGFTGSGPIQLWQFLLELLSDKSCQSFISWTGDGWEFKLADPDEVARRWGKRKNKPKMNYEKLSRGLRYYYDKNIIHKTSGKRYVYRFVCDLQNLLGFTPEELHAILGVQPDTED
# Method in brief: as §1
# SPDEF = molecular target: T9, SPDEF (Homo sapiens, UniProt O95238 1-335); settings: protein: recombinant; tags: N-terminal GST; dsDNA, one strand shown
# T9 sequence: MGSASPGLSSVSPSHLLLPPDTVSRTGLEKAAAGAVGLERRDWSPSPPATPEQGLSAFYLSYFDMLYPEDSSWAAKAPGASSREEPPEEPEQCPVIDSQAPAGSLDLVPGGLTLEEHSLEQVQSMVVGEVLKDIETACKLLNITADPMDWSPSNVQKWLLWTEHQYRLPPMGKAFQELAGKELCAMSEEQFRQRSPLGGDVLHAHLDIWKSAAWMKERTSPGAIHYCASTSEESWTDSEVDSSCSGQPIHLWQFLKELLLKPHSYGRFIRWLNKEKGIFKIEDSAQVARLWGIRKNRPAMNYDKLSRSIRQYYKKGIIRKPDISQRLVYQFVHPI
# Method in brief: as §1
# ETV7 = molecular target: T10, ETV7 (Homo sapiens, UniProt Q9Y603 1-341); settings: protein: recombinant; tags: N-terminal GST; dsDNA, one strand shown
# T10 sequence: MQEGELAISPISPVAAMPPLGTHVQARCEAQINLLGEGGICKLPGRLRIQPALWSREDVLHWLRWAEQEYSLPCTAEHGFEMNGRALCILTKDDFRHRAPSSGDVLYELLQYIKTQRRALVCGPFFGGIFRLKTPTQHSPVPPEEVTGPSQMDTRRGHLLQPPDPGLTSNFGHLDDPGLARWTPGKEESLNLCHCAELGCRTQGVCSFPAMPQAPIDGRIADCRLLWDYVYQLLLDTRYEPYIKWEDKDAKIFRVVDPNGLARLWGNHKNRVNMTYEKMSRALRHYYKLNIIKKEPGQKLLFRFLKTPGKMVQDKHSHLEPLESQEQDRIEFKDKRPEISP
# Method in brief: as §1
# ELF5 = molecular target: T11, ELF5 (Homo sapiens, UniProt Q9UKW6-2 1-255); settings: protein: recombinant; tags: N-terminal GST; dsDNA, one strand shown
# T11 sequence: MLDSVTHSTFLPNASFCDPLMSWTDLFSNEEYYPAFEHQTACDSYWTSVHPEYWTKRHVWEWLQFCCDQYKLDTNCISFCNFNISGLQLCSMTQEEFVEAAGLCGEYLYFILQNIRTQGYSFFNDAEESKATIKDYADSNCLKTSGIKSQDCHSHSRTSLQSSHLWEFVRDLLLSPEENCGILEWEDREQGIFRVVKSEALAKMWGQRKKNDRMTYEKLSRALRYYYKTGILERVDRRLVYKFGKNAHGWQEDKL
# Method in brief: as §1
# ETV3 = molecular target: T12, ETV3 (Homo sapiens, UniProt P41162-2 1-143); settings: protein: recombinant; tags: N-terminal GST; dsDNA, one strand shown
# T12 sequence: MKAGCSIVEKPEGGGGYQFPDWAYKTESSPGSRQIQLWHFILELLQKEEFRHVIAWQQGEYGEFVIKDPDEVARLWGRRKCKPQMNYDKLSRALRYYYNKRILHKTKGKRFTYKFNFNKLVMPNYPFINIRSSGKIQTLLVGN
# Method in brief: as §1
# ETV6 = ETV6 (Homo sapiens, UniProt P41212 1-452); settings: protein: recombinant; tags: N-terminal GST; dsDNA, one strand shown
# Sequence of ETV6 (P41212 whole entry): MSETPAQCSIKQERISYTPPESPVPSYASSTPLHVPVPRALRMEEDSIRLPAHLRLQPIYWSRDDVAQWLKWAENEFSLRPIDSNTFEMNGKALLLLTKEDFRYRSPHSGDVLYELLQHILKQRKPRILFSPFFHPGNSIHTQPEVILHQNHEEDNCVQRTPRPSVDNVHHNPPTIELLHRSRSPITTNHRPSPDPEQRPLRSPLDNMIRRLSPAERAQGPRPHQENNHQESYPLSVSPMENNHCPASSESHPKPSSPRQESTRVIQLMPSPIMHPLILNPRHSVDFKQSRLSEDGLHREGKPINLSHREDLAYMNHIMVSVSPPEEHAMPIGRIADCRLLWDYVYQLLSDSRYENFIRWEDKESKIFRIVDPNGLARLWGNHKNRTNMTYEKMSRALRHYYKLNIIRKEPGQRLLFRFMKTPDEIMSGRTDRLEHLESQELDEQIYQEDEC
# Method in brief: as §1
sequence,measurement,setting,value
CTCCTA,binding signal,FEV,"1.32 fold enrichment (6-mer frequency, TF over GST control)"
same,binding signal,ETV5,"1.28 fold enrichment (6-mer frequency, TF over GST control)"
same,binding signal,HSF1,"1.39 fold enrichment (6-mer frequency, TF over GST control)"
same,binding signal,SPIC,"1.49 fold enrichment (6-mer frequency, TF over GST control)"
same,binding signal,ELF4,"1.44 fold enrichment (6-mer frequency, TF over GST control)"
same,binding signal,ELK4,"1.46 fold enrichment (6-mer frequency, TF over GST control)"
same,binding signal,ETV2,"1.24 fold enrichment (6-mer frequency, TF over GST control)"
same,binding signal,ELF3,"1.31 fold enrichment (6-mer frequency, TF over GST control)"
same,binding signal,CRX,"1.49 fold enrichment (6-mer frequency, TF over GST control)"
same,binding signal,ETV1,"1.29 fold enrichment (6-mer frequency, TF over GST control)"
same,binding signal,ERF,"1.49 fold enrichment (6-mer frequency, TF over GST control)"
same,binding signal,ETV3L,"1.36 fold enrichment (6-mer frequency, TF over GST control)"
same,binding signal,ETS2,"1.32 fold enrichment (6-mer frequency, TF over GST control)"
same,binding signal,SPDEF,"1.34 fold enrichment (6-mer frequency, TF over GST control)"
same,binding signal,ETV7,"1.37 fold enrichment (6-mer frequency, TF over GST control)"
same,binding signal,ELF5,"1.41 fold enrichment (6-mer frequency, TF over GST control)"
same,binding signal,ETV3,"1.23 fold enrichment (6-mer frequency, TF over GST control)"
same,binding signal,ETV6,"1.29 fold enrichment (6-mer frequency, TF over GST control)"
